In all, about 310,000 compounds went through this assay and about 380 (0.12%) were called active. This is one part of a sample in which actives are shown more often than they occur.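 Rule for the calls: active = B-score of the integrated fluorescence ratio above library mean plus 3 SD, and starting fluorescence ratio within library mean plus 5 SD; inactive = the rest.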

The target of the assay is Short transient receptor potential channel 6 (Mus musculus) (UniProt Q61143). The experiment in a line: small molecules opening TRPC6 cation channel – cell-based, HEK293, membrane potential dye, primary screen (AID 2550).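 Note: higher score means more depolarization so channel activation.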 To be noted: HEK293-TRPC6 membrane potential dye fluorescence, at 10 µM; active compounds read high.
Short transient receptor potential channel 6 (Mus musculus), sequence (Q61143 whole entry, looked up): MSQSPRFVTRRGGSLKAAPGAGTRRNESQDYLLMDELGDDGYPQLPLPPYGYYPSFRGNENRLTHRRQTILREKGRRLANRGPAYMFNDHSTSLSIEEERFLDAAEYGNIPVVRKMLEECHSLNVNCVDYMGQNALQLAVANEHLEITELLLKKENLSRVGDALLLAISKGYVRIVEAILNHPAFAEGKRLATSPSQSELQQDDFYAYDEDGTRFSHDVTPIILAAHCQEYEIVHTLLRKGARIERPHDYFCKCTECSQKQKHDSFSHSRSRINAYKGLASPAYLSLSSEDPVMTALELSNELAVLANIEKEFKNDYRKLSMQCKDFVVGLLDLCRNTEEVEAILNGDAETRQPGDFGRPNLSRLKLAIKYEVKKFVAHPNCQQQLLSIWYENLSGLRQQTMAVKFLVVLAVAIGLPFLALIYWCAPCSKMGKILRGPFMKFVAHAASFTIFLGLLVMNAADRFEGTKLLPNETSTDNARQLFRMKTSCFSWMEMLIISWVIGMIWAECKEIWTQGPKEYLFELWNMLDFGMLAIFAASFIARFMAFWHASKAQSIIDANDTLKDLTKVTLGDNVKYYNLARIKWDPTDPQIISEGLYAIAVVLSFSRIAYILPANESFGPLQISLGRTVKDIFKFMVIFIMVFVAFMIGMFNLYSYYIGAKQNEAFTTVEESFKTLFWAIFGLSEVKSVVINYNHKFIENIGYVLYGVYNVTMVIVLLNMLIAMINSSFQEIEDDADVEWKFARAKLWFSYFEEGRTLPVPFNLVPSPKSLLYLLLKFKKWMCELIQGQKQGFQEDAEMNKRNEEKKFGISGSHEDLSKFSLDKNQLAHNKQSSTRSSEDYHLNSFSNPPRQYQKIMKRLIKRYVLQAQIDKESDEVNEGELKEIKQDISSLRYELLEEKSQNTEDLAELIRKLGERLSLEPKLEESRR
As to `COc1ccc(S(=O)(=O)n2nc(C)c(S(=O)(=O)N3CCOCC3)c2C)cc1`, the B-score result was “inactive”. The result for `CCOC(=O)Cn1c(=O)oc2cc(S(=O)(=O)N(C)Cc3ccco3)ccc21` reads “inactive”; that for `CCOc1cc(-c2conc2N)cc(OCC)c1OCC`, “inactive”; that for `O=S(=O)(c1cccc2nonc12)N1CCN(c2cccc(Cl)c2)CC1`, “inactive”. In the case of `O=[N+]([O-])c1cc(Cl)cc(/C=N/NC(=S)Nc2cc(S(=O)(=O)N3CCOCC3)ccc2Cl)c1O`, the B-score entry is “inactive”. In the case of `CCOCCN(C=O)c1cccc(OC)c1`, the B-score result was “inactive”. Consider `CCN(CC(=O)NCc1ccc(Cl)cc1)C(=O)CSc1ccccc1`, for which the B-score result was “inactive”. Regarding `COC(=O)c1ccc(NC(=O)CSc2nnc(C3CC3)n2C)cc1`, the B-score entry was “inactive”. In the case of `COC(=O)CNc1nc(Cl)nc(N2CCC(C)CC2)n1`, the B-score result is “inactive”. On to `Cc1cc(N2CCN(c3ccc(F)cc3)CC2)n2ncnc2n1`, for which the B-score result is “inactive”.

For the molecule `CCOC(=O)CC1C(=O)NCCN1c1nc2c(C)cccn2c(=O)c1/C=C1\SC(=S)N(C(C)CC)C1=O` (centres undefined), the B-score is 26.7 (active).

Take `CC(C)(C)NC(=O)C(=O)NCc1ccncc1`: the B-score entry was “inactive”. As for `COc1nc(N(C)C)nc(N2CC(=O)N(CCNS(=O)(=O)c3ccc(C)cc3)C2=N)n1`, the B-score result is “inactive”. With `COc1cccc(-c2cccc(NC(=O)C3CCN(C4CCC4)CC3)c2)c1`, the B-score result was “inactive”. In the case of `O=C(COc1cc2oc(=O)c3c(c2cc1Cl)CCC3)NCCCN1CCOCC1`, the B-score result was “inactive”. For the molecule `Nc1c(C(=O)c2cccs2)sc2nsc(SCCN3CCCCC3)c12`, the B-score is 19.2 (active). Take `CC(=O)c1cc2c(cc1NC(=O)CN1CCCCCC1)OCO2`: the B-score result is “inactive”.

As for `O=[N+]([O-])c1cccc(/C=N/Nc2ncc(Br)cn2)c1`, the B-score entry is “inactive”. For `CCCCNC(=O)N1CCN(S(C)(=O)=O)CC1` the value was “inactive”; for `O=C(CSc1nnc(Cn2cnc3ccccc32)o1)c1ccccc1`, “inactive”; for `CCOC(=O)N1CCC(O)(c2cc(C)c(C)cc2C)CC1`, “inactive”. Consider `CN1CCN(/N=C/c2ccc(C#N)cc2)CC1`, for which the B-score entry is “inactive”. As to `Cc1cc(Cl)ccc1C(=O)C1CCCN(C(=O)CCN2CCCO2)C1` (centres undefined), the B-score result was “inactive”.

With `COc1ccc(NC(=S)N2CCC(NC(=O)c3cccc(F)c3)CC2)cc1`, the B-score entry was “inactive”.

In the case of `O=c1[nH]oc(O)c1-c1ncc(C(F)(F)F)cc1Cl`, the B-score result is “inactive”.

Take `Cc1nnc(NC(=O)Cn2c(=O)sc3ccccc32)s1`: the B-score entry was “inactive”. Regarding `Cc1ccc(-c2ccc(/C=N/NC(=O)CN3CCOCC3)o2)cc1[N+](=O)[O-]`, the B-score entry is “inactive”.

Regarding `COc1ccc(NC(=O)CS(=O)(=O)c2ccccc2)cc1`, the B-score result was “inactive”. Take `O=S(=O)(c1cccc(Cn2nnc(-c3ccc(F)cc3)n2)c1)N1CCOCC1`: the B-score entry is “inactive”. Take `CCOC(CNC(=O)C(=O)NCC(c1ccco1)N1CCN(c2ccc(OC)cc2)CC1)OCC` (centres undefined): the B-score entry was “inactive”. Turning to `O=C(O)CC(Cn1cnnn1)c1ccccc1` (centres undefined), the B-score result is “inactive”. Turning to `CCC(=O)c1ccc(OCC(=O)OCC(=O)NC2CCCCCC2)cc1`, the B-score entry was “inactive”. The result for `CCn1cc(C(=O)NCCO)c(=O)c2cc(F)c(N3CCN(C)CC3)cc21` reads “inactive”. As to `COc1ccc(CNC(=O)COC(=O)/C=C/c2ccc(S(=O)(=O)N3CCOCC3)cc2)cc1`, the B-score entry is “inactive”. Consider `CCc1ccc(C(=O)NNC(=O)C2CCN(c3ncnc4sc(C)c(C)c34)CC2)cc1`, for which the B-score entry was “inactive”.

With `CC(=O)Nc1ccc(CN2CCC(Oc3ccc(C(=O)N4CCCC4)cc3)CC2)cc1`, the B-score entry is “inactive”. For `CN1CCN(/N=C/c2ccc(-c3ccc([N+](=O)[O-])cc3)o2)CC1` the value was 16.2 (active); for `CCOC(=O)/C=c1\s/c(=C\c2ccc(C#N)cc2)c(=O)n1CC(=O)Nc1cccc(C)c1C`, “inactive”. The result for `CCc1ccc2oc(=O)cc(CN3CCCCC3C)c2c1` (centres undefined) reads “inactive”.

(Values after PubChem BioAssay AID2550 (Johns Hopkins Ion Channel Center, 2010).)
